Measured values reported in PubChem BioAssay (NCATS).
Inconclusive results are not listed. Entries that show only a call come without a potency. Calls of active or inactive are those of the source. Calls come from the whole dose curve; as a rule, active = well fitted cell-killing curve with a large enough effect; inconclusive = small, poorly fitted or top-dose-only effect, or effect the other way; inactive = no such curve, though single readings can be large or run the other way.
Potency is the fitted concentration of half-maximal effect.

Assay: Quantitative highthroughput screen to assess conditional lethalithy of NOMO1 cells grown in Human Plasma-Like Medium with dialyzed fetal bovine serum (HPLM+ds) (AID 1963878); note: nearly all actives have a fitted effect of over 35% in size
Conditions: NOMO1 AML cells in HPLM+ds, CellTiter-Glo viability, 48 h; series mostly up to 45.8 µM
In short: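 Each medium arm—HPLM with 10% dialyzed FBS, or RPMI1640 with 5 mM glucose and 10% untreated or dialyzed FBS—was screened against an 11-point, 3-fold compound titration for 48 h at 37 °C, with CellTiter-Glo luminescence as endpoint.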
In the case of O=c1oc2c(O)c(O)cc3c(=O)oc4c(O)c(O)cc1c4c23, the Potency is reported as “inactive”.
For Nc1ccn([C@@H]2CS[C@H](CO)O2)c(=O)n1, the Potency was “inactive”.
In the case of N#Cc1ccc(C(c2ccc(C#N)cc2)n2cncn2)cc1, the Potency is reported as “inactive”.
With CC(C)Cn1cnc2c(N)nc3ccccc3c21 the Potency was “inactive”.
With Cn1ccc2cc3c(cc21)CCN3C(=O)Nc1cccnc1 the Potency was “inactive”.
For OC[C@H]1O[C@@H](OCCc2ccc(O)cc2)[C@H](O)[C@@H](O)[C@H]1O, the Potency was “inactive”.
With CC(=O)c1cnc2ccc(-c3cc(Cl)c(O)c(Cl)c3)nc2c1NC1CCC(CN(C)C)CC1 (stereo not drawn) the Potency was 0.066 µM (active).
For CCc1c(O)cc(O)c(C(=O)c2ccc(OCCN3CCOCC3)c(OC)c2)c1CC(=O)N(CCOC)CCOC, the Potency was 2.35 µM (active).
With Cn1cnc([N+](=O)[O-])c1Sc1ncnc2nc[nH]c12 the Potency was 2.64 µM (active).
In the case of C[C@@H](c1ncncc1F)[C@](O)(Cn1cncn1)c1ccc(F)cc1F, the Potency is reported as “inactive”.
With Oc1c(Cl)cc(Cl)c2cccnc12 the Potency was “inactive”.
For Fc1cc(-c2cccc3ncc(-c4cnn(C5CCNCC5)c4)nc23)cc(F)c1CN1CCOCC1, the Potency was 3.32 µM (active).
In the case of C1COC(NC(C2CC2)C2CC2)=N1, the Potency is reported as “inactive”.
In the case of COc1cc2c(cc1OC)CN(CCc1ccc(NC(=O)c3cc(OC)c(OC)cc3NC(=O)c3cnc4ccccc4c3)cc1)CC2, the Potency is reported as “inactive”.
For CCCCOc1c(C(=O)c2c(F)cc(C)cc2F)cnc2n[nH]cc12, the Potency was “inactive”.
For CC(C)CC(=O)Nc1n[nH]c2c1CN(C(=O)C1CCN(C)CC1)C2(C)C, the Potency was 6.62 µM (active).
With CNC1CCCN(c2c(F)cc3c(=O)c(C(=O)O)cn(C4CC4)c3c2OC)C1 (stereo not drawn) the Potency was “inactive”.
With Clc1ccc(C2(c3ccc(-c4cn[nH]c4)cc3)CCNCC2)cc1 the Potency was 3.32 µM (active).
With Cc1cnc(CNC(=O)c2c(=O)c3ccc(N4CCCN(C)CC4)nc3n3c2sc2ccccc23)cn1 the Potency was “inactive”.
For CCOC(=O)C1=C(N)Oc2ccc(Br)cc2C1C(C#N)C(=O)OCC (stereo not drawn), the Potency was “inactive”.
For Cc1cnc(Nc2ccc(N3CCN(C)CC3)cc2)nc1Nc1cccc(S(=O)(=O)NC(C)(C)C)c1, the Potency was 14.8 µM (active).
With N=c1nc(N2CCCCC2)cc(N)n1O the Potency was “inactive”.
In the case of CCOC(=O)c1ncn2c1CN(C)C(=O)c1cc(F)ccc1-2, the Potency is reported as 20.9 µM (active).
